Sampled rows, rich in hits. Any-hit rate of the full collection: about 3.4%.
MEKK2 WT-MEK5 – modulators of MEK5 binding to wildtype MEKK2, primary screen, biochemical, multiplex bead flow cytometry, Alexa488-MEK5; Mitogen-activated protein kinase kinase kinase 2 (Homo sapiens), Q9Y2U5; Alexa488-MEK5 binding to MEKK2 WT; actives lie on both sides; binding response (% of control), % at 10 µM; actives 1.1% (n = 290,000); AID 1531, 2009; in the data active means binding response below about 67% or above about 130%
TMEM16A inh – TMEM16A chloride channel inhibitors, primary screen, cell-based, HTS. Anoctamin-1 (Mus musculus), Q8BHY3. HEK293 TMEM16A/YFP iodide influx fluorescence, ionomycin. normalized B-score (activity score, 25-100; higher = stronger inhibition) at 10 µM. actives 1.2% (n = 310,000). AID 588511, 2011;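 active means ratio plate-corrected score three or more library SD toward inhibition, starting fluorescence score within five deviations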;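 further: score derived from kinetic fluorescence span divided by baseline fluorescence per well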
MEKK3 PB1 HTS – modulators of MEKK3-MEK5 PB1 binding, primary screen, biochemical, wildtype MEKK3, multiplex bead flow cytometry, Alexa488-MEK5; bead-based flow cytometry, Alexa488-MEK5 binding to MEKK3; actives lie on both sides; 0 = blocked by unlabeled MEK5, 100 = vehicle; binding response (% of control), % at 10 µM; actives 1.4% (n = 290,000); AID 1529, 2009;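 active means binding response more than 3 SD above or below the average of its plate-row segment, actives on both sides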;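 further: Alexa488 bead fluorescence after subtracting the streptavidin-only scavenger bead signal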
NTR1 agonist – agonists of human NTR1, primary screen, imaging, U2OS cells, beta-arrestin-GFP, high content | Neurotensin receptor type 1 (Homo sapiens), P30989 | NTR1-U2OS beta-arrestin-GFP spot imaging, agonist mode | activation, % at 20 µM | actives 0.17% (n = 330,000);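 active means activation at or above 40% of the spot to cytoplasm intensity ratio, with at least 20 cells analyzed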
Target sequence (P30989 whole entry, looked up): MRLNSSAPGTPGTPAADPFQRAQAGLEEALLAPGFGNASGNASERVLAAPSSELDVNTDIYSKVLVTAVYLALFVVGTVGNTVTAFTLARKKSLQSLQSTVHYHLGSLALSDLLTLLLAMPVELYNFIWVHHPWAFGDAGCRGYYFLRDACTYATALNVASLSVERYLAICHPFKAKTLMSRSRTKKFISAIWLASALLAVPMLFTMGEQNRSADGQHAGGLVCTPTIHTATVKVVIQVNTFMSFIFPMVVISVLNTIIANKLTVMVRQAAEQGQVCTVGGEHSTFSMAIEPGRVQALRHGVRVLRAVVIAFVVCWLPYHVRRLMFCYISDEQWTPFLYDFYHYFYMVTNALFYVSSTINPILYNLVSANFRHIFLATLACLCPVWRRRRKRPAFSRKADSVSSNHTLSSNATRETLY
ANO1 activ – TMEM16A chloride channel activators or potentiators, primary screen, cell-based, HTS; Anoctamin-1 (Mus musculus), Q8BHY3; HEK293 TMEM16A/YFP-H148Q/I152L, iodide quench fluorescence; hits give low values; B-score at 10 µM; actives 0.3% (n = 340,000); AID 623877, 2012;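 active means fluorescence-ratio B-score plate-corrected deviation score at least 3 library SD below zero, with starting fluorescence score within 5 deviations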;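 further: channel opened by trigger with iodide after compound preincubation; score built on the fluorescence ratio of max minus min over baseline; more negative score means more quench and so TMEM16A activation or potentiation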
MEKK2mut PB1 HTS – MEK5 binding signal on mutant MEKK2 PB1, primary screen, biochemical, multiplex bead flow cytometry, Alexa488-MEK5; Alexa488-MEK5 binding to MEKK2 mutant; percent response, % at 10 µM; actives 0.35% (n = 290,000); AID 1530, 2009; in the data active means percent response above about 24%, passing the limit was not always enough
MEKK2wt confirm – modulators of MEK5 binding to wildtype MEKK2, confirmation, biochemical, single concentration, multiplex bead flow cytometry. shares compounds with MEKK3 PB1 HTS. Alexa488-MEK5 binding to MEKK2 WT; actives lie on both sides. binding response (% of control), % at 10 µM. actives 2.4% (n = 5,900). AID 1892, 2009; in the data active means binding response below about 16% or above about 210%; inactive means in between
MEKK2mut-MEK5 – mutant MEKK2 PB1-MEK5 binding signal retest – biochemical, single concentration, multiplex bead flow cytometry, confirmation. shares compounds with MEKK3 PB1 HTS. Alexa488-MEK5 binding to MEKK2 mutant. percent response, % at 10 µM. actives 2% (n = 5,900); in the data active means percent response mostly above about 71%, no sharp cut-off; inactive means mostly below about 38%;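 further: higher means compound restores mutant binding toward wildtype level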
MEKK3 confirm – MEKK3 wild-type PB1 binding to MEK5, inhibitors, confirmation, biochemical, bead multiplex flow cytometry, single concentration, wildtype; shares compounds with MEKK3 PB1 HTS; Alexa488-MEK5 binding to MEKK3; hits give low values; binding response (% of control), % at 10 µM; actives 1.8% (n = 5,900);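 active means binding response below 72% of control, or above a set upper limit, though filed actives all read lower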
NTR1 ag confirm – NTR1 agonists, single-dose retest, confirmation, imaging, U2OS cells, beta-arrestin-GFP, single concentration. shares compounds with NTR1 agonist. NTR1-U2OS beta-arrestin-GFP translocation imaging. activation, % at 20 µM. actives 38% (n = 480);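 active means mean activation at 20 µM of at least 40%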
TMEM16A reconf – TMEM16A chloride channel inhibitors, confirmation, cell-based, re-confirmation; shares compounds with TMEM16A inh; HEK293 TMEM16A/YFP-H148Q, iodide quench fluorescence; ionomycin added to raise cell calcium; actives 39% (n = 2,300); inhibition, % at 10 µM;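 active means mean duplicate percent inhibition, scaled so buffer wells are 0 and the reference blocker 100, over three buffer SD above buffer mean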
TMEM16A Ca cntr – calcium mobilization in TMEM16A/YFP HEK293 cells, confirmation, counter-screen for TMEM16A inhibitor project; shares compounds with TMEM16A inh; Fluo4 calcium mobilization; calcium response (% of ionomycin), % at 10 µM; actives 2% (n = 2,300); AID 652231, 2013;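 active means duplicate-averaged calcium signal over 20% of the ionomycin maximum, relative to buffer baseline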;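 further: each well's signal is peak minus trough fluorescence divided by its pre-addition baseline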
YFP-HEK293 quench – iodide YFP quench changes in parental YFP-HEK293, counter-screen for TMEM16A inhibitor project, cell-based. shares compounds with TMEM16A inh. ionomycin. YFP ratio F(max-min)/F0 at 10 µM. 2,300 tested, under 10 active. AID 652233, 2013;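 active means yellow fluorescent protein signal ratio exceeding the buffer control mean by over 5 SD of those controls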;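 further: ratio is mean of duplicate wells from kinetic YFP trace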
ClC-1 rat inh – ClC-1 chloride channel inhibition, selectivity assay for TMEM16A inhibitor project, cell-based, voltage-dependent ClC-1 | shares compounds with TMEM16A inh | CHO ClC-1-YFP, iodide influx fluorescence quench; iodide control reads 0, buffer control 100 | ratio percent, % at 10 µM | 2,300 tested, under 10 active | AID 652236, 2013;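 active means duplicate-mean ratio percent above the mean of iodide-only control wells, which defines zero, plus 5 of their SD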;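 further: higher percent means stronger block of ClC-1 iodide influx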
Of the large screens only hits and unclear results are named; the others gave an inactive call (follow-up assays come after a bar, where shown); [ ] = dose if it differs, or a comment.

Cc1nn(C)c(Nc2ccc(Br)cc2)c1Br	TMEM16A inh 100, MEKK2mut PB1 HTS 271.0 (no result: MEKK2 WT-MEK5) | MEKK2wt confirm inactive | MEKK2mut-MEK5 inactive | MEKK3 confirm inactive | TMEM16A reconf inactive | TMEM16A Ca cntr inactive | YFP-HEK293 quench inactive | ClC-1 rat inh inactive
COc1ccc(Cn2c(SCc3ccc(C)cc3)nc3cc(OC)c(OC)cc3c2=N)cc1Cl	MEKK2 WT-MEK5 212.0, NTR1 agonist 54.2, MEKK2mut PB1 HTS 71.0 | MEKK2wt confirm 208.0 | MEKK2mut-MEK5 80.0 | MEKK3 confirm inactive | NTR1 ag confirm 63.7
C[C@H]1C=CC(=O)O[C@H]1c1ccccc1	MEKK3 PB1 HTS 122.0, NTR1 agonist 40.9 | MEKK2wt confirm inactive | MEKK2mut-MEK5 inactive | MEKK3 confirm inactive | NTR1 ag confirm inactive
Cc1cccc(C(=O)NC2CCN(S(=O)(=O)c3ccc(F)cc3)CC2)c1	none
CCOC(=O)CC(=O)CSc1nc2sc(C)cc2c(=O)n1Cc1ccco1	none
COc1ccc(Cn2c(SCc3cc(C)ccc3C)nc3cc(OC)c(OC)cc3c2=N)cc1	MEKK2 WT-MEK5 174.0, NTR1 agonist 48.2 | MEKK2wt confirm inactive | MEKK2mut-MEK5 inactive | MEKK3 confirm inactive | NTR1 ag confirm inactive
N#C/C(=C\c1ccc([N+](=O)[O-])o1)c1nc2ccccc2[nH]1	none (no result: ANO1 activ)
O=C(COC(=O)c1ccc([N+](=O)[O-])o1)NC1CCCc2ccccc21 (stereo unspecified)	none (no result: MEKK2 WT-MEK5, TMEM16A inh, MEKK3 PB1 HTS, MEKK2mut PB1 HTS)
COc1cccc(CNCCc2c[nH]c3ccccc23)c1OCc1ccccc1	MEKK2 WT-MEK5 165.0, TMEM16A inh 25, MEKK2mut PB1 HTS 58.0 | MEKK2wt confirm inactive | MEKK2mut-MEK5 inactive | MEKK3 confirm inactive | TMEM16A reconf 54.0% | TMEM16A Ca cntr inactive | YFP-HEK293 quench inactive | ClC-1 rat inh inactive
COC(=O)[C@H](CCSC)NC(=O)Cn1cnc2c(SC)nc(N)nc21	none (no result: MEKK2 WT-MEK5, TMEM16A inh, MEKK3 PB1 HTS, MEKK2mut PB1 HTS)
CCN(CCNCC(O)COc1ccccc1C(C)C)c1cccc(C)c1 (stereo unspecified)	MEKK2 WT-MEK5 174.0, NTR1 agonist 53.5, MEKK2mut PB1 HTS 44.0 | MEKK2wt confirm inactive | MEKK2mut-MEK5 inactive | MEKK3 confirm inactive | NTR1 ag confirm inactive | TMEM16A reconf 33.5% | TMEM16A Ca cntr inactive | YFP-HEK293 quench inactive | ClC-1 rat inh inactive
Cc1cc(Nc2ccccc2)nc(NCc2ccccc2)n1	MEKK2 WT-MEK5 167.0, TMEM16A inh 100, MEKK2mut PB1 HTS 67.0 | MEKK2wt confirm inactive | MEKK2mut-MEK5 inactive | MEKK3 confirm inactive | TMEM16A reconf inactive | TMEM16A Ca cntr inactive | YFP-HEK293 quench inactive | ClC-1 rat inh inactive
CNC[C@@H](CC1CCCCC1)NC[C@H](CC(C)C)NCCc1cccc(C(F)(F)F)c1	MEKK2 WT-MEK5 234.0, TMEM16A inh 25, MEKK2mut PB1 HTS 33.0 | MEKK2wt confirm inactive | MEKK2mut-MEK5 inactive | MEKK3 confirm inactive | TMEM16A reconf inactive | TMEM16A Ca cntr inactive | YFP-HEK293 quench inactive | ClC-1 rat inh inactive
CC(C)(C)C(=O)CN1C(=O)NC2(CCc3ccccc32)C1=O (stereo unspecified)	none
COc1ccc(Nc2nc(N3CCCCC3)c3ccccc3n2)cc1	MEKK2 WT-MEK5 136.0, TMEM16A inh 100 | MEKK2wt confirm inactive | MEKK2mut-MEK5 inactive | MEKK3 confirm inactive | TMEM16A reconf 20.0% | TMEM16A Ca cntr inactive | YFP-HEK293 quench inactive | ClC-1 rat inh inactive
Cc1ccc(CN(C)C(=O)CCNS(=O)(=O)c2ccccc2)o1	none (no result: MEKK2 WT-MEK5, TMEM16A inh, MEKK3 PB1 HTS, MEKK2mut PB1 HTS)
O=C(COC(=O)C1(c2ccc(F)cc2)CCCC1)Nc1ncc(C(F)(F)F)cc1Cl	TMEM16A inh 100, MEKK3 PB1 HTS 133.0 | MEKK2wt confirm inactive | MEKK2mut-MEK5 inactive | MEKK3 confirm inactive | TMEM16A reconf 55.0% | TMEM16A Ca cntr inactive | YFP-HEK293 quench inactive | ClC-1 rat inh inactive
Cc1cc(C(=O)CSc2nnc(-c3ccco3)o2)c(C)n1Cc1ccco1	none (no result: MEKK2 WT-MEK5, MEKK3 PB1 HTS, MEKK2mut PB1 HTS) | TMEM16A reconf inactive | TMEM16A Ca cntr inactive | YFP-HEK293 quench inactive | ClC-1 rat inh inactive
COc1ccccc1NC(=O)c1ccc(NS(=O)(=O)c2cccc3cccnc23)cc1	none
CC(C)C[C@H](NC(=O)c1[nH]cnc1C(=O)N[C@@H](C)c1ccccc1)C(=O)OCc1ccccc1	MEKK2 WT-MEK5 1.0[inhibitor], MEKK3 PB1 HTS 1.0[inhibitor], NTR1 agonist 41.5 | MEKK2wt confirm inactive | MEKK2mut-MEK5 inactive | MEKK3 confirm inactive | NTR1 ag confirm 62.6

Screens (PubChem)
